From PubChem
PLK1 PBD block: blocks phosphopeptide binding to human PLK1 polo-box domain; Plk1 PBD binding of FITC phosphopeptide, fluorescence polarization; Potency, µM, for the others: max response, negative = inhibition, most hits filed as inhibitors; actives 2.8% (n = 360,000); AID 720504; note: potency is the fitted concentration of half-maximal effect; series mostly up to about 57 µM; % is set by controls: 0 for no effect and ±100 for the full control effect; nearly all actives have a fitted effect of over 65% in size
JMJD2A Tudor: JMJD2A Tudor domain (human) inhibition. O75164. AlphaScreen JMJD2A-Tudor / H3K4me3 peptide binding. Potency, µM (series often up to 114 µM), for inactives: at the top dose activity change, negative = inhibition, hits mostly inhibitors. actives 4.4% (n = 390,000); note: potency is the fitted concentration of half-maximal effect; % is set by controls: 0 for no effect and ±100 for the full control effect; nearly all actives have a fitted effect of over 50% in size
HP1b binding inh: inhibitors of HP1-beta chromodomain binding to methylated histone tails; actives 0.56% (n = 390,000); Potency, µM (doses to about 114 µM), without a hit: at the highest dose activity change, negative = inhibition, hits mostly inhibitors; AlphaScreen HP1-beta / biotin-H3K9me3 peptide binding; note: potency is the fitted concentration of half-maximal effect; nearly all actives have a fitted effect of over 70% in size
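HP1-beta protein (50 nM final) preincubated 30 min at room temperature with biotinylated H3(1-18)K9me3 peptide (50 nM) in PBS pH 7.4, 0.01% Tween-20, then compound added for 30 min. AlphaScreen streptavidin donor/nickel chelate acceptor beads (10 ug/mL final), 30 min dark, luminescence read.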
G9a inh: G9a (human) methyltransferase inhibition; actives 8.8% (n = 350,000); Q96KQ7; G9a H3K9 monomethylation, AlphaScreen, 2 h; Potency, µM (titrated, usually from 102 µM), without a hit: at the top dose activity, negative = inhibition, usual class: inhibitors; note: potency is the fitted concentration of half-maximal effect; % is set by controls: 0 for no effect and ±100 for the full control effect; nearly all actives have a fitted effect of over 75% in size
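AlphaScreen read-out: biotin-H3K9 peptide (500 nM) methylation by 20 nM enzyme with 20 uM SAM, 2 h at room temperature after 15 min compound preincubation; anti-monomethyl H3K9 antibody plus donor/acceptor beads, 10 min dark.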
PI5P4Ka inh: PI5P4K alpha (human) kinase inhibition; max response, %; P48426; PI5P4Kalpha enzyme, ADP-Glo luminescence, 60 min; active compounds read low; AID 652105; actives 1.2% (n = 330,000); active = max response of -50% or lower; inconclusive = between -30% and -50%; inactive = -30% or higher; note: value at the top dose of about 77 µM; % is set by controls: 0 for no effect and ±100 for the full control effect
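ADP-Glo luminescence end-point read after a 60 min room-temperature kinase reaction of PI5P4Kalpha plus substrate, initiated with ATP at 5 microM final. Buffer: 0.038 M HEPES pH 7.4, EGTA, 0.1% CHAPS, 5% DMSO.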
BAZ2B block: inhibitors of human BAZ2B bromodomain; actives 4.4% (n = 360,000); Potency, µM (titrated, usually from 114 µM), inactives show at the top dose activity change, negative = inhibition, hits mostly inhibitors; Q9UIF8; AID 504333; AlphaScreen BAZ2B-H3K14Ac peptide displacement; note: potency is the fitted concentration of half-maximal effect; % is set by controls: 0 for no effect and ±100 for the full control effect; nearly all actives have a fitted effect of over 60% in size
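Complex of BAZ2B and biotin-H3K14Ac (50 nM apiece) forms over 30 min at RT, then faces library compounds up to 110 uM for another 30 min; AlphaScreen beads added, 20 min dark incubation, luminescence read.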
* = called active by the depositor; ? = inconclusive; · = no result given; [ ] = another dose, or the depositor's remark. This is a sample that favours compounds with a hit; in the whole collection about 12% have one here. Unless noted, calls come from the whole dose curve; as a rule, active = well fitted curve in the direction sought with a large enough effect; inconclusive = small, poorly fitted or top-dose-only effect, or another doubt; inactive = no such curve, though single readings can be large; an effect the other way counts as inactive or inconclusive.

SMILES	PLK1 PBD block	JMJD2A Tudor	HP1b binding inh	G9a inh	PI5P4Ka inh	BAZ2B block
COc1ccc(CNC(=O)c2cc(C)nc3c2c(C)nn3-c2cccc(Cl)c2C)cc1	·	-13.9%	15.4%	4.9%[59 µM]	·	7.6%[57.1 µM]
C#CC1CN(Cc2ccccc2)CC(C#C)N1C (configuration not stated)	29.9µM*	-19.8%[57.1 µM]	0.3%	7.0%[12.7 µM]	-7.6	?
O=C(NCCN1CCNC1=O)c1ccc2sc([C@@H]3O[C@H](CO)[C@H](O)[C@H](O)[C@H]3O)nc2c1	-8.1%	·	·	·	-0.2	·
CN1CCN(/N=C/c2nc(-c3ccc(Cl)cc3)n3ccccc23)CC1	-21.7%	?	-18.6%	15.8µM*	-2.3	50.1µM*
CCCNC(=O)C1=CC(c2ccc3c(c2)OCO3)=NS(=O)(=O)N1C	·	-10.9%	23.4%	-6.0%[59 µM]	·	-2.5%
Nc1ccc(S(=O)(=O)c2ccc(Cl)cc2)cc1	-7.1%	-11.0%	18.7%	6.6%[59 µM]	·	8.6%
O=C(NC(=S)NCc1ccco1)c1cccc(Cl)c1	·	·	·	70.8µM*	·	?
Cc1ccc(-n2nc3ccc(NC(=O)C(C)C)cc3n2)cc1	?	-13.1%	4.9%	12.6µM*	6.7	?
COc1ccc2sc(-c3ccc(N(C)C)cc3)c(C#CC(C)(C)O)c2c1	-6.3%	14.7%	76.9%	5.9%[0.501 µM]	36.0	21.7%
O=C(NNS(=O)(=O)c1ccccc1)C1CCN(S(=O)(=O)c2ccc(Cl)cc2)CC1	-1.2%	12.8%	31.1%	19.3%[59 µM]	-0.8	7.4%
CCn1c(C(=O)NCc2cc(Br)ccc2OC)cc2oc3ccccc3c21	·	-27.6%	20.7%	-8.3%[59 µM]	·	-19.5%
COc1ccc(S(=O)(=O)c2cc3cc(OC)ccc3oc2=O)cc1	·	-4.7%	36.4%	-0.7%[59 µM]	·	-8.7%
O=C(Cn1nc(Cc2cccnc2)c2ccccc2c1=O)Nc1cccc(C(F)(F)F)c1	·	-25.5%	20.1%	?	·	-20.0%
Cn1cc(-c2nc3cncnc3n(CCN)c2=O)c2ccccc21	·	·	·	7.2%[0.501 µM]	·	·
CC(C)c1ccc(OCC(=O)NNC(=S)NC(=O)c2ccco2)c(Br)c1	?	?	1.6%	61.6%	-16.5	4.0%
COc1ccc(-c2nc3cccc(OC)c3c(=O)n2Cc2ccccc2)cc1COc1ccc(NC(C)=O)cc1	·	50.1µM*	·	·	·	·
O=C(c1ccc(Cl)c(Cl)c1)N1CCC(=O)N(C(CO)Cc2ccccc2)CC1 (configuration not stated)	26.7µM*	35.5µM*	-21.6%	·	-2.7	·
CCOC(=O)C(CC)Sc1nnc2[nH]c(=O)cc(C)n12 (configuration not stated)	·	-14.9%	-1.5%	-1.1%[59 µM]	·	-1.4%
Cc1ccc(S(=O)(=O)N2CCC(C(=O)OCC(=O)NC3(C#N)CCCCC3)CC2)cc1C	1.3%	-23.3%	1.5%	?	-3.3	12.2%
CCN(CC)S(=O)(=O)c1ccc2oc(C(=O)NCCN3CCOCC3)c(C)c2c1	26.7µM*	-30.7%[57.1 µM]	4.2%	-6.3%[59 µM]	3.0	9.6%
Cc1ccccc1-c1cccc([C@@H]2C[C@H]3[C@H](CON3C)CN2Cc2cc(Cl)cc(Cl)c2)c1	-2.4%	-22.5%	29.3%	·	35.2	·
CCOc1ccc(CNC(=O)CCS(=O)(=O)c2cc3c4c(c2)CCN4C(=O)CC3)cc1OC	·	-1.6%	24.8%	-7.5%[59 µM]	·	-5.2%
COc1cccc(C(=O)O/N=C(\N)c2ccccn2)c1OC	23.8µM*	?	21.1%	13.4%[2.33 µM]	-23.4	2.6%
COc1ccc2c(c1)CCN=C2Cc1ccc(OC)c(OC)c1	-16.8%	-20.1%	20.1%	3.98µM*	-7.3	-7.2%
Cc1cccc(-c2n[nH]c(=S)n2C)c1	-16.8%	4.47µM*	?	28.2µM*	-10.1	-1.8%
SMILES	PLK1 PBD block	JMJD2A Tudor	HP1b binding inh	G9a inh	PI5P4Ka inh	BAZ2B block
CCc1ccc(/C=C2\SC(=S)N(CCCC(=O)N3CCCC3)C2=O)cc1	-3.3%	·	·	·	0.6	·
CC(C)[C@H](NC(=O)OC(C)(C)C)c1cc(C(=O)NC2CC2)c(N)s1	-24.8%	·	·	·	5.1	·
Cn1/c(=N/N=C/c2ccc(N3CCOCC3)cc2)sc2ccccc21	0.0%	-13.4%	20.1%	-37.6%	0.8	?
O=C(COC(=O)c1ccccc1F)Nc1ccc(S(=O)(=O)N2CCOCC2)cc1	-1.0%	-3.5%	11.7%	·	-24.0	·
COc1ccc(-c2cn3cc(Cl)ccc3n2)cc1OC	-12.7%	-3.6%	6.1%	79.4µM*	-4.1	?
CC(=O)NC(=S)NNC(=O)COc1ccc([N+](=O)[O-])cc1	21.2µM*	-18.0%[11.4 µM]	-1.3%	8.91µM*	2.5	8.3%
O=C(O)COc1ccccc1/C=N/NC(=O)CSc1nc2ccccc2n1Cc1ccccc1Cl	59.7µM*	?	0.6%	?	-8.5	70.8µM*
Cc1cc(C)n2nc(C(=O)Nc3ccc(N4CCOCC4)cc3)nc2n1	-0.1%	-6.3%	35.2%	10µM*	-9.2	-8.5%
CCCc1cc(=O)[nH]c(SCC(=O)N(Cc2ccccc2)C(C)C)n1	-3.6%	3.2%	24.5%	1µM*	-0.1	?
Cc1cccc(NC(=O)CSc2nnc(-c3ccco3)c(-c3ccco3)n2)c1C	15µM*	50.1µM*	?	21.6%[0.501 µM]	-77.4*	35.5µM*
O=c1c2cn[nH]c2[nH]c(=S)n1-c1ccccc1F	-18.2%	?	-14.3%	8.91µM*	·	?
COc1cccc(CNS(=O)(=O)c2ccc3c(c2)oc(=O)n3C)c1	-6.1%	-0.7%	1.7%	·	6.4	-24.1%
CN1CCCN(S(=O)(=O)c2ccccc2)CC1	0.9%	?	-15.1%	-17.5%	1.1	4.3%
O=C(NCc1ccncc1)C(=O)NCC1OCCCN1S(=O)(=O)c1ccccc1 (configuration not stated)	-7.9%	-19.0%	19.3%	4.6%[59 µM]	-9.7	0.0%
COc1ccc(CCNC(=O)CNCC2CCCCC2)cc1OC	-2.8%	25.1µM*	?	-4.2%	2.7	56.2µM*
O=C1CCCC(O)=C1N=Nc1ccc(C(=O)O)cc1	?	-11.8%[11.4 µM]	44.7µM*	8.91µM*	?	22.4µM*
